According to PubChem BioAssay (NCATS):
Unmarked numbers belong to inactive results. Inconclusive results are not listed. A call without a number means that no potency is given here. The source made the active and inactive calls. Unless noted, calls follow the shape of the dose curve; as a rule, active = well fitted curve in the direction sought with a large enough effect; inconclusive = small, poorly fitted or top-dose-only effect, or another doubt; inactive = no such curve, though single readings can be large; an effect the other way counts as inactive or inconclusive.

Legend:
[1] = target: Glutathione peroxidase 1 (Homo sapiens) (UniProt P07203); experiment: Primary qHTS Assay for Inhibitors of Recombinant Selenoprotein Glutathione Peroxidase 1 (GPX1) (AID 1845191); also: nearly all actives have a fitted effect of over 65% in size; also: potency is read from the fitted curve at half-maximal effect
Procedure, shortened: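 GPX1 10 nM, GR 100 nM, GSH 1 mM, NADPH 0.5 mM, CHP 0.5 mM (final). 30-min cpd preincubation, RT. Ex340/Em450 read t=0, t=15 min.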

[2] = NCATS anti-infectives library activity on HEK293 viability as a counter-qHTS vs the C. elegans viability qHTS (AID 1745854);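 also: HEK293 cells exposed to compounds for 24 hr before the viability read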
Procedure, shortened: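 Compound titrations (final up to 41.7 uM) were incubated with HEK293 cells for 24 hr at 37C under 5% CO2. Viable cells were quantified with CellTiter-Glo after 10 min at ambient temperature.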

[3] = target: Phospholipid hydroperoxide glutathione peroxidase GPX4 (Homo sapiens) (UniProt P36969); experiment: Primary qHTS Assay for Inhibitors of Recombinant Selenoprotein Glutathione Peroxidase 4 (GPX4) (AID 1845192); also: nearly all actives have a fitted effect of over 65% in size
Procedure, shortened: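 qHTS, GR-coupled: GPX4 200 nM + cpd 30 min RT → GSH 1 mM, NADPH 0.5 mM, GR 100 nM → CHP 0.5 mM start; fluor 340/450 at t0 and t15 min; no-enzyme wells as control.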

[4] = Viability counterscreen for antagonist of constitutive androstane receptor (CAR) against the NCATS DSHEA and TCM libraries (AID 1794837);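 also: compound exposure lasted 24 h before viability reading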
Procedure, shortened: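 Cell viability, CellTiter-Fluor, Ex/Em 405/540 nm, 1 h at 37C. HepG2-CYP2B6-hCAR, 2,500 cells/well; cpds + CITCO 48 uM final (antagonist mode), 24 h, 37C/5% CO2.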

[5] = Viability counterscreen for agonist of constitutive androstane receptor (CAR) against the NCATS DSHEA and TCM libraries (AID 1794838)
Procedure, shortened: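 Viability by CellTiter-Fluor fluorescence, 405/540 nm, after 1 h at 37C. HepG2-CYP2B6-hCAR cells were exposed 24 h to test substances in presence of 0.75 uM PK11195 (final).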

[6] = target: Nuclear receptor subfamily 1 group I member 3 (Homo sapiens) (UniProt Q14994); experiment: Primary qHTS for agonist of constitutive androstane receptor (CAR) against the NCATS DSHEA and TCM libraries (AID 1794839);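 also: HepG2 cells expressing human CAR with a CYP2B6 reporter plus PK11195 antagonist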
Procedure, shortened: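 Luminescence from ONE-Glo luciferase was the agonist read-out in HepG2-CYP2B6-hCAR cells exposed 24 h to test substances. Wells also held the CAR antagonist PK11195 at 0.75 µM final. Viability was by CellTiter-Fluor fluorescence.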

[7] = HepG2 viability counterscreen (readout 2: ATP content) against the NCATS DSHEA and TCM libraries (AID 1794840)
Procedure, shortened: (§1)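 1,000 HepG2 cells/well, 4 h attach; compounds ~24 h, 37C/5% CO2. Readout 1: GF-AFC 25 uM final, 30 min, fluorescence 380/510 nm. Readout 2: CellTiter-Glo, 30 min RT, luminescence.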

[8] = HepG2 viability counterscreen (readout 1: protease activity) against the NCATS DSHEA and TCM libraries (AID 1794841);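 also: cells exposed to compounds for about 24 h before the protease read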
Procedure, shortened: as §1

[9] = target: Metallo-beta-lactamase type 2 (Klebsiella pneumoniae) (UniProt C7C422); experiment: qHTS to identify inhibitors of the New Delhi Metallo-beta-lactamase (NDM): assay validation screen against the NCATS LOPAC Collection (AID 1794843);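 also: nitrocefin turnover by NDM-1 measured as 485 nm absorbance at plateau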
Procedure, shortened: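 NDM-1 at 2 nM final in 50 mM HEPES pH 7.0, 1 uM ZnSO4, 0.01% Tween20, preincubated with LOPAC compounds pinned in DMSO; 50 uM nitrocefin (stock) added. Hydrolysis read as absorbance at 485 nm in the plateau phase.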

[10] = target: Cytochrome P450 3A4 (Homo sapiens) (UniProt P08684); experiment: qHTS for inhibitors of CYP3A4 against the NCATS DSHEA and TCM libraries (AID 1919971);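 also: inhibition lowers luminescence from luciferin made by CYP3A4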
Procedure, shortened: (§2)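 Isoform-specific enzyme and substrate levels; enzyme-free wells as background. Reaction: 1x NADPH regenerating system, 30-45 min, room temperature, shielded from light; luminescent detection reagent added, 30 min.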

[11] = target: Cytochrome P450 2D6 (Homo sapiens) (UniProt P10635); experiment: qHTS for inhibitors of CYP2D6 against the NCATS DSHEA and TCM libraries (AID 1919972)
Procedure, shortened: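 qHTS, concentration–response format with most substances from 19.5 nM. CYP2D6 + pro-luciferin substrate, 15 min with compound, then 1x NADPH regen, 30–45 min RT dark. Glo detection 30 min, luminescence. Quinidine control.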

[12] = target: Cytochrome P450 2C9 (Homo sapiens) (UniProt P11712); experiment: qHTS for inhibitors of CYP2C9 against the NCATS DSHEA and TCM libraries (AID 1919973);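 also: luminogenic pro-luciferin CYP2C9 substrate turned into luciferin with NADPH regeneration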
Procedure, shortened: as §2

[13] = target: Cytochrome P450 2C19 (Homo sapiens) (UniProt P33261); experiment: qHTS for inhibitors of CYP2C19 against the NCATS DSHEA and TCM libraries (AID 1919974);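 also: luminescence from luciferin released by CYP2C19 oxidation of a pro-luciferin substrate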; also: potency is read from the fitted curve at half-maximal effect
Procedure, shortened: as §2

[14] = KB-3-1 P-gp reporter qHTS against the NCATS DSHEA and TCM libraries (AID 1919975)
Procedure, shortened: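 CellTiter-Glo luminescence viability readout; KB-3-1 parental cells, 500/well, attached ~4 h, then compound for ~72 h, 37C, 5% CO2. Bortezomib intraplate control.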

[15] = target: Cytochrome P450 1A2 (Homo sapiens) (UniProt P05177); experiment: qHTS for inhibitors of CYPIA2 against the NCATS DSHEA and TCM libraries (AID 1919976); also: potency is read from the fitted curve at half-maximal effect
Procedure, shortened: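 Furafylline served as the plate control. Compounds met CYP1A2 and pro-luciferin substrate 15 min before NADPH regeneration solution (1x) was added; after 30-45 min at RT, P450-Glo reagent was added for 30 min and luminescence was measured.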

[16] = target: Luciferin 4-monooxygenase (Photinus pyralis) (UniProt P08659); experiment: Primary firefly luciferase (FLuc) qHTS assay for identification of artifact compounds. (AID 1845220); also: nearly all actives have a fitted effect of over 60% in size; also: potency is read from the fitted curve at half-maximal effect
Procedure, shortened: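 Reaction readout was CCD-imaged luminescence, taken 5 min after adding 10 nM purified firefly enzyme to compound-treated wells holding 10 uM luciferin and ATP in pH 7.6 buffer.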

[17] = Primary fluorescence-based thiol-reactive (MSTI) qHTS assay for identification of artifact compounds. (AID 1845221);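 also: thiol-reactive compounds lower the probe fluorescence signal; nearly all actives have a fitted effect of over 65% in size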
Procedure, shortened: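 Curve-fitted percent inhibition (4-parameter Hill) derived from fluorescence, Ex 525/Em 598 nm, scaled with Acetyl-MSTI and MSTI; 1 h incubation at room temperature.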

[18] = Primary redox qHTS assay for identification of artifact compounds. (AID 1845223)
Procedure, shortened: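 Redox-cycling detection via DTT (250 uM final) oxidation coupled to Amplex Red (25 uM)/HRP (250 mU/mL) in HBSS. 15 min preincubation plus 30 min after DTT, room temperature. Ex/Em 525/598 nm; 4-parameter Hill fit against DMSO and 10 uM DA3003.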

[19] = NCATS anti-infectives library activity on the primary C. elegans qHTS viability assay (AID 1745855; calls by dose curve); details: C. elegans worm area imaging, day 7; at 41.8 µM (top of the series)
Procedure, shortened: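 Titration-based screen in worms: eggs hatched overnight in M9, L1 larvae fed TOP10 capsules in S medium with compound, incubated 21 °C for 7 days; fluorescent objects gated by size and intensity at days 0, 3 and 7.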

Sequence of Glutathione peroxidase 1 (Homo sapiens) (P07203 whole entry, looked up): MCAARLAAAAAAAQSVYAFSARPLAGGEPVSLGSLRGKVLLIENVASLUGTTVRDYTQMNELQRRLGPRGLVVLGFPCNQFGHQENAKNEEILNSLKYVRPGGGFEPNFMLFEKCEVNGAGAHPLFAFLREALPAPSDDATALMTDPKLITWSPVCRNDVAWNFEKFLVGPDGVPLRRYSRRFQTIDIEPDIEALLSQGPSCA
Sequence of Phospholipid hydroperoxide glutathione peroxidase GPX4 (Homo sapiens) (P36969 whole entry, looked up): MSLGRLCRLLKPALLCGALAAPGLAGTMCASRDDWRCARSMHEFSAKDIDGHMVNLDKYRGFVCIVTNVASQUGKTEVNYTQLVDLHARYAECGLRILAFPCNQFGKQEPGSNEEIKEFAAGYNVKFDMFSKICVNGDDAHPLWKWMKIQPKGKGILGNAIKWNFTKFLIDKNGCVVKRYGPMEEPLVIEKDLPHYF
Sequence of Metallo-beta-lactamase type 2 (Klebsiella pneumoniae) (C7C422 whole entry, looked up): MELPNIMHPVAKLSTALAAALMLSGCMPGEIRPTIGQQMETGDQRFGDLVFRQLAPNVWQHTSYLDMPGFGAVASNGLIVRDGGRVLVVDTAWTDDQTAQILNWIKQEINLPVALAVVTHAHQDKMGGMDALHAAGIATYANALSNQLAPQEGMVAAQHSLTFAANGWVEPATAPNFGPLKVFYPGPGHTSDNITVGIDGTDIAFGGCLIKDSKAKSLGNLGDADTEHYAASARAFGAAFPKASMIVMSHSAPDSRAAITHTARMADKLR
Sequence of Nuclear receptor subfamily 1 group I member 3 (Homo sapiens) (Q14994 whole entry, looked up): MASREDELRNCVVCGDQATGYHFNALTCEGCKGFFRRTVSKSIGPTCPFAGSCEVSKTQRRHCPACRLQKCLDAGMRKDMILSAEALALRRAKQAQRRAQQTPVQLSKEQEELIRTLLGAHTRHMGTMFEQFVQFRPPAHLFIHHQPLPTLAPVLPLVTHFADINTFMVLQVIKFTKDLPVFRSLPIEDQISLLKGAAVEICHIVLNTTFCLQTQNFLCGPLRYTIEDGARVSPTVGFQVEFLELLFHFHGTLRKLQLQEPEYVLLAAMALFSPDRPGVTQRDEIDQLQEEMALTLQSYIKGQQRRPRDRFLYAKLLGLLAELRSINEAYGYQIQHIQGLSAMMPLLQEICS
Sequence of Cytochrome P450 3A4 (Homo sapiens) (P08684 whole entry, looked up, canonical isoform): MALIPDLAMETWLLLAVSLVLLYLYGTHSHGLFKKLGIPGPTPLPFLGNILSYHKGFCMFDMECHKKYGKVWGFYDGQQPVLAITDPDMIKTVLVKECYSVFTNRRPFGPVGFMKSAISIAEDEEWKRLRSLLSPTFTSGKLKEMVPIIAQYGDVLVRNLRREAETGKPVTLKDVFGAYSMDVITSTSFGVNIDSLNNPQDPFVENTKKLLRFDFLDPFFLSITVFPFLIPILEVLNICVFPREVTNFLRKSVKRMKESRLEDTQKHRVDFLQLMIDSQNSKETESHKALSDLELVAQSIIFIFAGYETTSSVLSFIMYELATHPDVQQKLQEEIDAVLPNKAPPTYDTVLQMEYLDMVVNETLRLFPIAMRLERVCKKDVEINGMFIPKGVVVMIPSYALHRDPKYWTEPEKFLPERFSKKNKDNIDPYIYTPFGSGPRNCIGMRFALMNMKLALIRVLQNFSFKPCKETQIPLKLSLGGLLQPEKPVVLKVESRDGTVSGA
Sequence of Cytochrome P450 2D6 (Homo sapiens) (P10635 whole entry, looked up): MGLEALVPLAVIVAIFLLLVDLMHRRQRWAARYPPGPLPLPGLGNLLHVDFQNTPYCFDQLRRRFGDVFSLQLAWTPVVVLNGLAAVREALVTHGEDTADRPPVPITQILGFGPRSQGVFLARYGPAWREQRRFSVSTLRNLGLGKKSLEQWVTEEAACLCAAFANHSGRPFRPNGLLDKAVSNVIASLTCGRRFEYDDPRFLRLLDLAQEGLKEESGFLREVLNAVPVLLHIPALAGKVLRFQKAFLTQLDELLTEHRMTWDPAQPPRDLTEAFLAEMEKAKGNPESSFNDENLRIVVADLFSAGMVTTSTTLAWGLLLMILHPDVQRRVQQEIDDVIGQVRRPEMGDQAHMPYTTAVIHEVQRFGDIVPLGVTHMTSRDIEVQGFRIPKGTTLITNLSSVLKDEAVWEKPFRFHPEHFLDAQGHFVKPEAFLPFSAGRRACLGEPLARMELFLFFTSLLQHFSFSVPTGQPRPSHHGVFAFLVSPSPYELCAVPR
Sequence of Cytochrome P450 1A2 (Homo sapiens) (P05177 whole entry, looked up): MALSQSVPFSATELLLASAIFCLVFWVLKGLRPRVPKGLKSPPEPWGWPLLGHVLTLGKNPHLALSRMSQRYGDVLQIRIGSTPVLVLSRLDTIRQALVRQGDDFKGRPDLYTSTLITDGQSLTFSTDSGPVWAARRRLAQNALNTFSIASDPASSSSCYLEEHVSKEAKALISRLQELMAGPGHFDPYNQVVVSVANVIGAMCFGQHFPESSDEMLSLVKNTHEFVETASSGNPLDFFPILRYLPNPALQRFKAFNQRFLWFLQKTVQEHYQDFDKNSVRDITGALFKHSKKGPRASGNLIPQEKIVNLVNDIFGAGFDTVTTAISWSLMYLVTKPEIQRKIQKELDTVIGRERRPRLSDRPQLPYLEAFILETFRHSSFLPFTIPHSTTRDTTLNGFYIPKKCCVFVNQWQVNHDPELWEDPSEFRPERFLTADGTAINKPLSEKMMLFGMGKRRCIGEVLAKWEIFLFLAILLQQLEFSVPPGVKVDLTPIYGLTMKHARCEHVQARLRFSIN
Sequence of Cytochrome P450 2C9 (Homo sapiens) (P11712 whole entry, looked up): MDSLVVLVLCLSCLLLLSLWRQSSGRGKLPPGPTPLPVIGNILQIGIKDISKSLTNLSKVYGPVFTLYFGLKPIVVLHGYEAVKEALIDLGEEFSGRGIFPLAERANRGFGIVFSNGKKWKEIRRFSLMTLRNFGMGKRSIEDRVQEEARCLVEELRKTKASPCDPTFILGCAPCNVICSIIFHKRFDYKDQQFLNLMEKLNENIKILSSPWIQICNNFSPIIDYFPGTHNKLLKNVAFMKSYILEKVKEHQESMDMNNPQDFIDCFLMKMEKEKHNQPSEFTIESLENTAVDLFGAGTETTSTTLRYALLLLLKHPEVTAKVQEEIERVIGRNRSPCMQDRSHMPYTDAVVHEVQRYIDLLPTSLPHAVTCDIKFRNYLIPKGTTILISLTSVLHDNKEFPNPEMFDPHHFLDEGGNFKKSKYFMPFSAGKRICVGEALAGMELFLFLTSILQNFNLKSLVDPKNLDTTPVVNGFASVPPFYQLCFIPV
Sequence of Cytochrome P450 2C19 (Homo sapiens) (P33261 whole entry, looked up): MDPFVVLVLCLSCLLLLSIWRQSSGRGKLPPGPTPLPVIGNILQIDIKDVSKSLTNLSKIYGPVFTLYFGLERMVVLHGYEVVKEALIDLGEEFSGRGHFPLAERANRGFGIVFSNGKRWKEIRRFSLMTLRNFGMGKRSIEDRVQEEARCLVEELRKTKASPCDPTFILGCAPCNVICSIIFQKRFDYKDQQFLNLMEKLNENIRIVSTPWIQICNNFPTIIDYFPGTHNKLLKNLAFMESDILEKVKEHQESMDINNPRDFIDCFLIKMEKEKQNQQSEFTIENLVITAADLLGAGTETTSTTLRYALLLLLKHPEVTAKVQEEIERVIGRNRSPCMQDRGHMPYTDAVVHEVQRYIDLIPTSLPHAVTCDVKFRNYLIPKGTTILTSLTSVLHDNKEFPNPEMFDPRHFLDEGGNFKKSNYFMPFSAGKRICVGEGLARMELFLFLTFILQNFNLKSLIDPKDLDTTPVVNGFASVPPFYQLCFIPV

Question: For `COc1cc(C(=O)NC2CCCNC2)cc(OC)c1OC` (stereo unspecified), which Potency [1] is on record?
Answer: 12.8 µM (active)

Question: What does the source list for `CC[C@@H]([C@H](C)O)n1ncn(-c2ccc(N3CCN(c4ccc(OC[C@@H]5CO[C@@](Cn6cncn6)(c6ccc(F)cc6F)C5)cc4)CC3)cc2)c1=O`?
Answer: Potency [2]: inactive; Potency [1]: inactive; Potency [3]: inactive

Question: For `O=C(Nc1ccc(S(=O)(=O)N2CCOCC2)cc1)c1cc(Cl)ccc1NS(=O)(=O)c1ccc(Cl)s1`, which Potency [1] is on record?
Answer: inactive

Question: For `O=C(Nc1ccc(Cl)cc1)Nc1ccc(Cl)c(C(F)(F)F)c1`, which Potency [1] is on record?
Answer: inactive

Question: For `C[N+](C)(C)CCO`, which outcome [4] is on record?
Answer: inactive

Question: And the outcome [5]?
Answer: inactive

Question: What about the outcome [6] of the same molecule?
Answer: inactive

Question: And the outcome [7]?
Answer: inactive

Question: What about the outcome [8] of the same molecule?
Answer: inactive

Question: What about the outcome [9] of the same molecule?
Answer: inactive

Question: And the Potency [1]?
Answer: inactive

Question: And the Potency [3]?
Answer: inactive

Question: And the outcome [10]?
Answer: inactive

Question: And the outcome [11]?
Answer: inactive

Question: And the outcome [12]?
Answer: inactive

Question: And the Potency [13]?
Answer: inactive

Question: And the outcome [14]?
Answer: inactive

Question: What about the Potency [15] of the same molecule?
Answer: inactive

Question: For `O=C1NC(=O)/C(=C/c2ccc3c(c2)OC(F)(F)O3)S1`, which outcome [9] is on record?
Answer: inactive

Question: And the Potency [1]?
Answer: inactive

Question: And the Potency [3]?
Answer: inactive

Question: And the Potency [16]?
Answer: 9.53 µM (active)

Question: What about the Potency [17] of the same molecule?
Answer: inactive

Question: And the outcome [18]?
Answer: inactive

Question: Which outcome [9] does the source give for `O=C1NC(c2cccc([N+](=O)[O-])c2)=CCN1c1ccccc1O` here?
Answer: inactive

Question: And the Potency [1]?
Answer: inactive

Question: What about the Potency [3] of the same molecule?
Answer: inactive

Question: And the Potency [16]?
Answer: inactive

Question: With `CCCc1c2oc(C(=O)O)cc(=O)c2cc2c(=O)cc(C(=O)O)n(CC)c12` as the molecule, how does the Potency [1] read?
Answer: inactive

Question: For `Fc1ccc(C(c2ccc(F)cc2)N2CCNCC2)cc1`, which Potency [1] is on record?
Answer: inactive

Question: Which Potency [1] does the source give for `Nc1c2ccccc2nc2ccccc12` here?
Answer: 22.7 µM (active)

Question: Which results are given for `Clc1ccc2c(c1)N=C(N1CCNCC1)c1ccccc1N2`?
Answer: Potency [2]: inactive; outcome [19]: inactive; outcome [9]: inactive; Potency [1]: inactive; Potency [3]: inactive; Potency [16]: inactive; outcome [18]: inactive

Question: With `Cc1cc2nc3ccc(=[N+](C)C)cc-3sc2cc1N` as the molecule, how does the Potency [1] read?
Answer: 28.6 µM (active)

Question: For `Cc1cc(CCCOc2c(C)cc(-c3noc(C(F)(F)F)n3)cc2C)on1`, which Potency [2] is on record?
Answer: inactive

Question: For `CN1CCC(Nc2ncc3ncnc(Nc4ccc(F)c(Cl)c4)c3n2)CC1`, which Potency [1] is on record?
Answer: inactive

Question: For `O=C(O)CCCC[C@@H]1SC[C@@H]2NC(=O)N[C@@H]21`, which outcome [4] is on record?
Answer: inactive

Question: And the outcome [5]?
Answer: inactive

Question: What about the outcome [6] of the same molecule?
Answer: inactive

Question: What about the outcome [7] of the same molecule?
Answer: inactive

Question: And the outcome [8]?
Answer: inactive

Question: What about the Potency [1] of the same molecule?
Answer: inactive

Question: And the Potency [3]?
Answer: inactive

Question: And the outcome [10]?
Answer: inactive

Question: What about the outcome [11] of the same molecule?
Answer: inactive

Question: What about the outcome [12] of the same molecule?
Answer: inactive

Question: And the Potency [13]?
Answer: 3.55 µM (active)

Question: What about the outcome [14] of the same molecule?
Answer: inactive

Question: And the Potency [15]?
Answer: 3.98 µM (active)
